Reference: the supplement of paper PMC11732987, “Enantioselective OTUD7B fragment discovery through chemoproteomics screening and high-throughput optimisation” (Communications Chemistry, 2025)

How the values were obtained:
Assay in all cases: log2 ratio of Biotin-Ahx-Ub-VS probe labelling (fragment/DMSO); higher = less target engagement (more negative = stronger competition), active = hit call of the paper (q ≤ 0.05, log2 ratio ≤ -1)
Details in all cases: compound concentration: 200 uM; treatment time: 3 h
[1] = biological target: USP9X (UniProt Q93008)
In short: (§1)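 In triplicate, 495 µg of HEK293T lysate per sample was incubated with fragment at 200 µM or vehicle for 3 h. Biotin-Ahx-Ub-VS was then added to 0.5 µM final for 1 h, and labelled DUBs were captured with NeutrAvidin, digested with LysC and trypsin, and measured by diaPASEF LC-MS/MS. Data are average log2 fragment/vehicle ratios by unpaired t-test from global-median-normalised Spectronaut label-free quantities, restricted to proteins with ≥2 unique peptides.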

[2] = biological target: UniProt O00487
In short: as §1

[3] = biological target: UniProt O00507
In short: as §1

[4] = biological target: UniProt P51784
In short: as §1

[5] = biological target: T1, UniProt Q5T2D3
T1 sequence (whole entry): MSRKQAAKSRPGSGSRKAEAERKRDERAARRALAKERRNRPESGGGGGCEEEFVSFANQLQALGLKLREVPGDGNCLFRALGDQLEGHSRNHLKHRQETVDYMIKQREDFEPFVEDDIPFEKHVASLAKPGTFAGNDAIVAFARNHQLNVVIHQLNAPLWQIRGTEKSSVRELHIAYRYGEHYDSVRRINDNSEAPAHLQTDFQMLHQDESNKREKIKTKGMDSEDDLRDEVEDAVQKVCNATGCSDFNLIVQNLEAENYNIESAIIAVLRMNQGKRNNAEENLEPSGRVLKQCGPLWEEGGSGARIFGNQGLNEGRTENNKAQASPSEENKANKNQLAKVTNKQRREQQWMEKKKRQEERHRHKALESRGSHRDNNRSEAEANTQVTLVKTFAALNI
In short: as §1

[6] = biological target: T2, UniProt Q8TE49
T2 sequence (whole entry): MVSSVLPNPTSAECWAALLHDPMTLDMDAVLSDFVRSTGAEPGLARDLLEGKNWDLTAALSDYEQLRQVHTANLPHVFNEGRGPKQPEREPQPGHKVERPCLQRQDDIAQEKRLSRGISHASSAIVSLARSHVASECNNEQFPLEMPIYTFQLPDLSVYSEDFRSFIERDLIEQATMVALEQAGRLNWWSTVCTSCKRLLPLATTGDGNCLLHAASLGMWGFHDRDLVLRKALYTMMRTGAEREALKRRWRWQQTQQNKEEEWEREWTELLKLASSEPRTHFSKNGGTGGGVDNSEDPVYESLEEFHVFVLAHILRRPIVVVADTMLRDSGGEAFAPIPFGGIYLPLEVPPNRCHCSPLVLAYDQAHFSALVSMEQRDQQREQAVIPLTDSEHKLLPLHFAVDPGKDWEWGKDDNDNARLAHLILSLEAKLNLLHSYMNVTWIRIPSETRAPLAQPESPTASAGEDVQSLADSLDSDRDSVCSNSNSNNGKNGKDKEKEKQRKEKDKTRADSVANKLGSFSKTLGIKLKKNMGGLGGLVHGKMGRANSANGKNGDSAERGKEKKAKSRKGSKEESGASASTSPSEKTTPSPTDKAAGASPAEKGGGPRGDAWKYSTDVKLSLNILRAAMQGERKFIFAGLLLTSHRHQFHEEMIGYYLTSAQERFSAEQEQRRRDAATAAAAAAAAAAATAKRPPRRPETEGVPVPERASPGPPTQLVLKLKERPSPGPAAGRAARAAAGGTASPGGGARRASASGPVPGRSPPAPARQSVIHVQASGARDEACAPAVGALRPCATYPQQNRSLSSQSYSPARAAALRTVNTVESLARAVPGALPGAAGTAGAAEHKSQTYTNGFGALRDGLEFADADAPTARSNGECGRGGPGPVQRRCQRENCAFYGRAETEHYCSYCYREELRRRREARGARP
In short: as §1

[7] = biological target: T3, UniProt Q9P2H5
T3 sequence (whole entry): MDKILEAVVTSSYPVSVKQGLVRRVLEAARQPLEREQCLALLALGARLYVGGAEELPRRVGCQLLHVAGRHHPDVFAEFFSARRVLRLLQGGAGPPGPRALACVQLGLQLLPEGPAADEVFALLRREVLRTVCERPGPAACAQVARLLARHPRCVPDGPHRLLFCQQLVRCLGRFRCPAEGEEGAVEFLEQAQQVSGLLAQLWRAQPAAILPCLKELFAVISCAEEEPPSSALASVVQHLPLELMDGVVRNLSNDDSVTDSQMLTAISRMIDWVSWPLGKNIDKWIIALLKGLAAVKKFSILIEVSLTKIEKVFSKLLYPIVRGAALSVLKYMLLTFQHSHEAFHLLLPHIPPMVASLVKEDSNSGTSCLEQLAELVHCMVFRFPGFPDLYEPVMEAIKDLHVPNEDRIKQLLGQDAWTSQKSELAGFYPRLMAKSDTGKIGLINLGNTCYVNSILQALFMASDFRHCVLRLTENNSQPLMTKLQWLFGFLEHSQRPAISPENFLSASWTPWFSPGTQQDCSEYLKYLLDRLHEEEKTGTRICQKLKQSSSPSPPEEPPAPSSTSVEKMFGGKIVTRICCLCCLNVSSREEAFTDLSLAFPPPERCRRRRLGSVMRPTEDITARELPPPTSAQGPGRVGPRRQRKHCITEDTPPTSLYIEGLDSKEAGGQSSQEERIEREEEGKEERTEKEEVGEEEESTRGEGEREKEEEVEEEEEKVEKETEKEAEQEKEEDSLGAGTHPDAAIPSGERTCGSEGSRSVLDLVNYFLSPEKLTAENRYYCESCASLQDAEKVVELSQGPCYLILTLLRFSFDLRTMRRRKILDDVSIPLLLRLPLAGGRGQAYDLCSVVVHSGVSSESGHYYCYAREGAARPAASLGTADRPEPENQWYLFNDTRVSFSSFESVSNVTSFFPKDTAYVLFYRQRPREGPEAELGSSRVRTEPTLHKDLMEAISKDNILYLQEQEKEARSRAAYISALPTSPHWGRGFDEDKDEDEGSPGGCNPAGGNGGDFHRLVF
In short: as §1

[8] = biological target: T4, UniProt Q9UGI0
T4 sequence (whole entry): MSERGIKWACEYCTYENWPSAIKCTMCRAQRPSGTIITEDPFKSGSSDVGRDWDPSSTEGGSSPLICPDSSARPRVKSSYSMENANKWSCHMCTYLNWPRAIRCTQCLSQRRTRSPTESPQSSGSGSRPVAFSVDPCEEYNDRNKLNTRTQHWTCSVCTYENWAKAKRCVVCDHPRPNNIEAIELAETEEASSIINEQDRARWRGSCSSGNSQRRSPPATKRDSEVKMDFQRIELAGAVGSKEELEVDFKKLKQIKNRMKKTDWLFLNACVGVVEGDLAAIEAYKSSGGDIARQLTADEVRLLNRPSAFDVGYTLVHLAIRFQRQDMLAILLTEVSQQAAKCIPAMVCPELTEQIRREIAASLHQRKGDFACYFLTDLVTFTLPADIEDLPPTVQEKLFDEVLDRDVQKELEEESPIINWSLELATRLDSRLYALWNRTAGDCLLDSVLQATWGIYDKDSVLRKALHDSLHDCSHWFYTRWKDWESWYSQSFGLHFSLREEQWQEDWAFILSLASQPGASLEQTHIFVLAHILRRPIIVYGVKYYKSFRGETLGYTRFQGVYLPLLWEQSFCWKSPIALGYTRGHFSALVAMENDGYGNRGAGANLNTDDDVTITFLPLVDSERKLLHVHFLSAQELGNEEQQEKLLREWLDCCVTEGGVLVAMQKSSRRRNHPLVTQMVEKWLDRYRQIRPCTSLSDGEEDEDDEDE
In short: as §1

[9] = biological target: T5, YOD1 (UniProt Q5VVQ6)
T5 sequence (whole entry): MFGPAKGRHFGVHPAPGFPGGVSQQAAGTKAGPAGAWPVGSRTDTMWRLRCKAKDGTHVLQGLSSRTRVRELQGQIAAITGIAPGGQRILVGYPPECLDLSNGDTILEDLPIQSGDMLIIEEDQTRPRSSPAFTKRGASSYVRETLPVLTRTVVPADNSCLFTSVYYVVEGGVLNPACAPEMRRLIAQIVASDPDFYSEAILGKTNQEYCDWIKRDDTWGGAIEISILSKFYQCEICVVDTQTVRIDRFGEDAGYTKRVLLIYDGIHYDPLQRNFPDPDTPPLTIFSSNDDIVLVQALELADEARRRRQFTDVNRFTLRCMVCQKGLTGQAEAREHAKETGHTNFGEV
In short: as §1

Measured: log2 ratio of Biotin-Ahx-Ub-VS probe labelling

Chain of UniProt O00487 (O00487 whole entry): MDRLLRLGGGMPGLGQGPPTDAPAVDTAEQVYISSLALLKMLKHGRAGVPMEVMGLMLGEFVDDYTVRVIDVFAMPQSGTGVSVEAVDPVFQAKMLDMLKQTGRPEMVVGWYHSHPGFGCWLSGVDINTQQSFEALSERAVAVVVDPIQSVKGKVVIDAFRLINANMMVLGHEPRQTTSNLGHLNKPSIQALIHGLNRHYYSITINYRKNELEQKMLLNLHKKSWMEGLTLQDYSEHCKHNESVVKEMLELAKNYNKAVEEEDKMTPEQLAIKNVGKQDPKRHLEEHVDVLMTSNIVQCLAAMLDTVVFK
Chain of UniProt P51784 (P51784 whole entry): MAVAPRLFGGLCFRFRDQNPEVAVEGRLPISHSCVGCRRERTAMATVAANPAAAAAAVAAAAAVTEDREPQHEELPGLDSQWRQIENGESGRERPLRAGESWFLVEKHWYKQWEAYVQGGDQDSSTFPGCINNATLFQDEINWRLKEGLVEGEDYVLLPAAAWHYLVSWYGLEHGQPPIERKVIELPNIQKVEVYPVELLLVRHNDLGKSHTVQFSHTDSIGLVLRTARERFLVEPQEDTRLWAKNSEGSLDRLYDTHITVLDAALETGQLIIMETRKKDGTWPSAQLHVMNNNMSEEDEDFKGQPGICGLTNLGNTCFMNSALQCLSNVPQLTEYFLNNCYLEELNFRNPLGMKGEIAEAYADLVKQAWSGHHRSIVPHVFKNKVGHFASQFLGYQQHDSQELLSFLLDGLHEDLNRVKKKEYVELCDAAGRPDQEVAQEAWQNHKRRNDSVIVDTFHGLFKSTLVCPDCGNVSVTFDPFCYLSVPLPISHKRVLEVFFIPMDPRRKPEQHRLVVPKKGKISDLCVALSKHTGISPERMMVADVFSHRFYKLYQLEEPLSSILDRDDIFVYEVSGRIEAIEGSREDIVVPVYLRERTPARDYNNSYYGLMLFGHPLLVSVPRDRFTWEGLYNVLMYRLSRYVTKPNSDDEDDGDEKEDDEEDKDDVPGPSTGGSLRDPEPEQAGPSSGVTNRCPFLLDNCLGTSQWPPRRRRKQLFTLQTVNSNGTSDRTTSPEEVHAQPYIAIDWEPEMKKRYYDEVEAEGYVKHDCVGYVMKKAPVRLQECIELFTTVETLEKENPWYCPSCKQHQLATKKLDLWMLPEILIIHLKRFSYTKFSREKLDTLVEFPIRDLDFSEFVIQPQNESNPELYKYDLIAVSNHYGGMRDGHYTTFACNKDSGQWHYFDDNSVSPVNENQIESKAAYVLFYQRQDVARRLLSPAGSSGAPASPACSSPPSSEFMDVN
Chain of UniProt O00507 (O00507 whole entry): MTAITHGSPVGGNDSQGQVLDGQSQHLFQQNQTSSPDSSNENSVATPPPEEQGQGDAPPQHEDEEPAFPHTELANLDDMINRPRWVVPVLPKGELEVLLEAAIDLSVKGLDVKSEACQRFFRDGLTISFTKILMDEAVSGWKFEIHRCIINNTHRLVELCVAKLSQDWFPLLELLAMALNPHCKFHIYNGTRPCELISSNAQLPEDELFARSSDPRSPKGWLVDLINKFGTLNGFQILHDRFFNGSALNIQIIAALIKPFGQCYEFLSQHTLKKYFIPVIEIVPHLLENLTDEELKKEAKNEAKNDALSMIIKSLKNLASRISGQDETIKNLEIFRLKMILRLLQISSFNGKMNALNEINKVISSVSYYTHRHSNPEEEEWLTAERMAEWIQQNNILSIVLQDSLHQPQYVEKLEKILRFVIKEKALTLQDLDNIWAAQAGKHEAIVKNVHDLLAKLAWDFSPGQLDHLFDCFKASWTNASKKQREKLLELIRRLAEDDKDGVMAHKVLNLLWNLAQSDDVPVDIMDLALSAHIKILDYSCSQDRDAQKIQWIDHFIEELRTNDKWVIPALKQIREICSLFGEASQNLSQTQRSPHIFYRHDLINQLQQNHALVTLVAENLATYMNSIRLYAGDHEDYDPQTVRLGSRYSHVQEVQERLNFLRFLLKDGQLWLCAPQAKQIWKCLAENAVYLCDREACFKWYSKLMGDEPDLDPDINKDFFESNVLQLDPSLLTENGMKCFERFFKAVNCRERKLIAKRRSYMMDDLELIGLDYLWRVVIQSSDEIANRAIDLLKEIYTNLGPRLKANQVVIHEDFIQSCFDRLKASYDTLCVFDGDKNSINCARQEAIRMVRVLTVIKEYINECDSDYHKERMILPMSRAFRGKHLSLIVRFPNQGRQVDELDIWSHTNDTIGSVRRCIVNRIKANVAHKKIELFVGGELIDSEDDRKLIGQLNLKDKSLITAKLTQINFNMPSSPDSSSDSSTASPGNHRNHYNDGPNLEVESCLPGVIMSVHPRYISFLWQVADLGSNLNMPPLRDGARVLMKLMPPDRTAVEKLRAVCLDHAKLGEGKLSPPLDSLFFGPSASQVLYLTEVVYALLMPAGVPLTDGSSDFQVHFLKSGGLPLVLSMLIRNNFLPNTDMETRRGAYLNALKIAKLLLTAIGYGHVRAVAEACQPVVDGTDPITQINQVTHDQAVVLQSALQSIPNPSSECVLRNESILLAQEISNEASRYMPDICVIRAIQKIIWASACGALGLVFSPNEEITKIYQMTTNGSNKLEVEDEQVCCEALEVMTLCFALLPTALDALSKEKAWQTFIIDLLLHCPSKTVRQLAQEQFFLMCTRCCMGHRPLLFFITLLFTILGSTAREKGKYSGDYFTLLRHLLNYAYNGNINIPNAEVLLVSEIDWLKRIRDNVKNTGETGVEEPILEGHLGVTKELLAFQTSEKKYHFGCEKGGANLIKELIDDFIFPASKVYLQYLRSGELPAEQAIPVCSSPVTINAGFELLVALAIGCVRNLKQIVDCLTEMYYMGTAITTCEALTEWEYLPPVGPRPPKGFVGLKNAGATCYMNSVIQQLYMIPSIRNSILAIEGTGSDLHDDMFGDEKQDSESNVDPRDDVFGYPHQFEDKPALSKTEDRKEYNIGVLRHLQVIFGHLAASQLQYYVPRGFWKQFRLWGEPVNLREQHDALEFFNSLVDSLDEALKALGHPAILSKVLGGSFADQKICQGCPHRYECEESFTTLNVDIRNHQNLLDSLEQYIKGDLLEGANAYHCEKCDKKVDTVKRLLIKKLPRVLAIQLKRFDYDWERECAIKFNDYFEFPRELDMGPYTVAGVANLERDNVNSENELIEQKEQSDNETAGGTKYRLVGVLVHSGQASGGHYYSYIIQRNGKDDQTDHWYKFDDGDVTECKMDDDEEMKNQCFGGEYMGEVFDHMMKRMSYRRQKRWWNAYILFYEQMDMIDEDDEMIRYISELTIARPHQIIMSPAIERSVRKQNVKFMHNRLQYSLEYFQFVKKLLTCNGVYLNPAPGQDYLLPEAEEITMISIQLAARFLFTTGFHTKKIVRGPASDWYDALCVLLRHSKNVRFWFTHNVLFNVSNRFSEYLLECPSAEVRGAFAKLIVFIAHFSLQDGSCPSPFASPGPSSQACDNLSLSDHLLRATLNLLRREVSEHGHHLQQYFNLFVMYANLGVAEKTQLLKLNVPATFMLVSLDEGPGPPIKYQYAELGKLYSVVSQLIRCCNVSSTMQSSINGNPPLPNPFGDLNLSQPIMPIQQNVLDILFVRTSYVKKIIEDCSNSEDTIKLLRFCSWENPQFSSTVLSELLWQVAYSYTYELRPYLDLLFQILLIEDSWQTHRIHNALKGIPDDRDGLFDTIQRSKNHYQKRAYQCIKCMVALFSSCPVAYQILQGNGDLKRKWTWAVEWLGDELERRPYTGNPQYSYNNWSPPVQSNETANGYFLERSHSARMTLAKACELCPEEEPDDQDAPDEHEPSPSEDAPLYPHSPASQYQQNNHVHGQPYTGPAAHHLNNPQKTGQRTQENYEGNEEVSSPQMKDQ

Cc1ccn2cc(CNC(=O)CCl)nc2c1.Cl
inactive: [1] -0.141 | [2] -0.0788 | [3] 0.237 | [4] -0.0387 | [5] -0.599 | [6] -0.359 | [7] -0.141 | [8] -0.262 | [9] 0.0926
